Reference: PubChem BioAssay AID1259309 (ICCB-Longwood Screening Facility, Harvard Medical School, 2017)
In all, about 330,000 compounds went through this assay and about 1,800 (0.55%) were called active. The entries come from a sample that favours actives as a whole. A number with no mark means an inactive call. No stated cut-off is given here; in the data, active means growth inhibition above about 68%; inactive means the rest.

assay: growth inhibition of ugtP-null S. aureus, primary screen, RN4220 ugtP deletion, OD600 (AID 1259309); conditions: 16 h, hits give high values;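 further: plate controls were untreated wells for no effect and antibiotic for full effect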

With `CC(Oc1ccc2ccccc2c1)C(=O)NNC(=S)NC(=O)c1ccco1` (centres undefined) the growth inhibition was 91.7% (active).
In the case of `CCCc1ccc(OCC(=O)NNC(=S)NC(=O)c2ccco2)cc1`, the growth inhibition is reported as 96% (active).
With `COc1ccc(NC(=O)/C(Cl)=C(/Cl)S(=O)Cc2ccc(C)cc2)cn1` (centres undefined) the growth inhibition was 99.4% (active).
With `COc1ccc2c(c1)OC(O)(C(F)(F)C(F)F)CC2=O` (centres undefined) the growth inhibition was 99.4% (active).
For `CCC1C/C(=C/c2cccs2)C(=O)/C(=C/c2cccs2)C1` (centres undefined), the growth inhibition was 94.7% (active).
For `O=C(NC(Nc1nc2ccc([N+](=O)[O-])cc2s1)(C(F)(F)F)C(F)(F)F)c1ccccc1`, the growth inhibition was 100% (active).
With `O=S(=O)([N-]c1nc2ccccc2nc1-[n+]1ccc(Cc2ccccc2)cc1)c1ccc(Br)s1` the growth inhibition was 95.2% (active).
In the case of `Cc1cc(C(=O)CCl)c(C)n1CC1COc2ccccc2O1` (centres undefined), the growth inhibition is reported as 90.8% (active).
In the case of `CCCOC(=O)Nc1sc2c(c1C(=O)OCC)CCC2`, the growth inhibition is reported as 91.5% (active).
For `CCn1c2c(c3ccc(OC)cc31)CCCC2=O`, the growth inhibition was 95.9% (active).
With `COc1cccc(-c2cnc(OC(C)(C)C)nc2OC(C)(C)C)c1` the growth inhibition was 99.2% (active).
In the case of `O=C(Nc1ccccc1)c1nnsc1S(=O)(=O)c1ccc(Cl)cc1`, the growth inhibition is reported as 100% (active).

First: O=C(Nc1ccc2ccccc2c1)/C(=C/c1cccc(Br)c1)NC(=O)c1ccco1
Second: O=C(CNc1ccc2ccccc2c1)NN=Cc1ccc(C(=O)O)cc1
The growth inhibition of the first is lower: -9.2% for the first, 1.63% for the second.

Going from `Cc1ccc(C(=O)NNC(=O)C(C)Oc2ccc3ccccc3c2)o1` (centres undefined) to `CCN(CC(=O)Nc1ccc(OC)cc1)C(=O)CSCc1ccc(C)cc1`, the growth inhibition falls from 8% to 3.82%.

Going from `CC(=NNC(=O)CSc1nc2ccccc2o1)c1cccc(O)c1` to `O=C(COC(=O)c1ccc([N+](=O)[O-])cc1Cl)NC(=O)c1ccccc1`, the growth inhibition falls from 1.7% to -1.26%.

First: COc1cccc(C=NNC(=O)c2cc(-c3cccn3C)n[nH]2)c1
Second: CN(Cc1c(C(=O)NN=Cc2cccc(F)c2)nnn1-c1nonc1N)c1ccccc1
The growth inhibition of the first is lower: -20.1% for the first, 0.685% for the second.

First: Cc1ccccc1C(=O)ON=C(N)c1ccncc1
Second: Cc1ccsc1C=NNC(=O)c1ccncc1
The growth inhibition of the first is higher: 6.35% for the first, -0.727% for the second.

Going from `O=C(Cn1nc2ccccc2n1)NN=Cc1cc(Cl)cc([N+](=O)[O-])c1O` to `Cc1nnsc1C(=O)NN=Cc1ccccc1Cl`, the growth inhibition falls from 2.61% to 0.586%.

Compared with `COC(=O)CC1c2cc(C(F)(F)F)ccc2S(=O)(=O)N1Cc1ccccc1OC` (centres undefined), `CC(=NNc1ccc(C(F)(F)F)cn1)c1ccncc1` is lower in growth inhibition: 4.2% for the first, 1.19% for the second.

First: COc1ccc(CS(=O)/C(Cl)=C(/Cl)C(=O)Nc2ccc(OC)nc2)cc1 (centres undefined)
Second: COc1ccc(-c2nc(N)ncc2-c2ccc(Cl)cc2)c(O)c1
The growth inhibition of the first is higher: 15.9% for the first, -8.46% for the second.

Compared with `C[C@]12CCC3c4ccc(OC(=O)c5ccccc5)cc4CCC3C1CCC2O` (some centres undefined), `COc1ccc2c(c1)C(=O)CC(c1ccccc1)O2` (centres undefined) is lower in growth inhibition: 19.4% for the first, 6.73% for the second.

Going from `COc1ccc2c(c1)SC(C)CC2=O` (centres undefined) to `COc1ccc2c(C)cc3nnnn3c2c1`, the growth inhibition rises from -4.08% to 3.97%.

Compared with `CCC(=NOC(=O)c1cccc(C)c1)C(=O)c1cccs1`, `CC(CC(=O)Nc1ccccn1)=NNC(=O)C(=O)Nc1cccc(C)c1` is higher in growth inhibition: -0.652% for the first, 3.99% for the second.

Going from `O=C1/C(=C/c2cccs2)CCC1C1CCCC1` (centres undefined) to `O=C1/C(=C/c2cccs2)CCc2ccccc21`, the growth inhibition rises from 8.34% to 18.9%.

First: COc1ccc(O)c(C=NNC(=O)CN2CCS(=O)(=O)CC2)c1
Second: COc1ccc(C2C3=C(CCCC3=O)N(CC(=O)O)C3=C2C(=O)CCC3)cc1
The growth inhibition of the first is lower: -0.335% for the first, 7.87% for the second.

First: N=C1C(c2nc3ccccc3s2)=C(O)CN1NC(=O)c1ccc([N+](=O)[O-])cc1
Second: O=C(O)c1ccc(NC(=NS(=O)(=O)c2ccc(Cl)cc2)c2ccccc2)cc1
The growth inhibition of the first is lower: -0.97% for the first, 4.64% for the second.

Compared with `O=S(=O)(NCc1ccccn1)c1ccc(Br)s1`, `O=C1C(=O)N(CC2COc3ccccc3O2)c2ccccc21` (centres undefined) is lower in growth inhibition: 5.99% for the first, -2.06% for the second.

Going from `Cc1ccsc1C(=O)OCC(=O)c1cc(C)n(CC2CCCO2)c1C` (centres undefined) to `CCOC(=O)c1c(NC(=O)Cn2nc(C(F)(F)F)cc2C)sc2c1CCC2`, the growth inhibition rises from 0.578% to 2.33%.

Compared with `CCOC(=O)c1c(NC(=O)C(C)Sc2c[nH]c3ccccc23)sc2c1CCC2` (centres undefined), `CCC1=C2CCC3C(=O)N(C)C(=O)C3C2[C@@]2(Cc3ccccc3)C(=NCCOC)OC(=O)N2C1=O` (some centres undefined) is lower in growth inhibition: 25.3% for the first, -1.76% for the second.

First: CCOC1OC(C(=O)N2CCOCC2)=CC(c2ccc3c(c2)OCO3)C1CCCO (centres undefined)
Second: c1ccc(C2C3CN(Cc4cccnc4)C(c4ccccc4)C34CC2(c2ccccc2)C4)cc1 (centres undefined)
The growth inhibition of the first is higher: 2.32% for the first, 0.638% for the second.

Compound `CC(C)(C)Oc1ncc(Br)c(OC(C)(C)C)n1` has a growth inhibition of 2.82%.
